# From the supplement of paper PMC6555819
# Assays:
# Assay in all cases: PBM binding z-score (relative to random genomic background probes); higher = stronger binding; sequences stand for … in GC…GCGATTGACAGCGTAGAATGAAGG
# [1] = system: RARb homodimer (NR concentration 270 nM)
# Procedure, shortened: (§1)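 Custom Agilent 4×180K protein-binding microarrays carried double-stranded probes. Their 34-nt variable regions held direct-repeat seeds, single-nucleotide variants, half-site ablations and random human genomic background sequences. Arrays were incubated 1 h with ligand-free nuclear receptor dimers in PBS pH 7.4, 2% milk, 0.02% Triton X-100, 1 mM DTT, 0.2 mg/mL BSA and 0.4 mg/ml salmon testes DNA. Antibodies against each partner (one per run) detected binding, and scanned fluorescence was regression-normalized. Binding z-scores use random background probes as reference.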
# [2] = system: RARg:RXRa (NR concentration 270 nM, RXRa partner concentration 90 nM)
# Procedure, shortened: as §1
# [3] = system: RARg homodimer (NR concentration 270 nM)
# Procedure, shortened: as §1
# [4] = system: RXRa DBDmut IVT, anti-RXR (DBD mutation: RXRa K156A/R161A, NR concentration 90 nM)
# Procedure, shortened: as §1
# [5] = system: RXRa homodimer (NR concentration 180 nM)
# Procedure, shortened: as §1
# [6] = system: THRa:RXRa (NR concentration 90 nM, RXRa partner concentration 90 nM)
# Procedure, shortened: as §1
# [7] = system: THRa homodimer (NR concentration 90 nM)
# Procedure, shortened: as §1
# [8] = system: VDR:RXRa (NR concentration 270 nM, RXRa partner concentration 90 nM)
# Procedure, shortened: as §1
# [9] = system: VDR homodimer (NR concentration 270 nM)
# Procedure, shortened: as §1
Sequence,PBM binding z-score [1],PBM binding z-score [2],PBM binding z-score [3],PBM binding z-score [4],PBM binding z-score [5],PBM binding z-score [6],PBM binding z-score [7],PBM binding z-score [8],PBM binding z-score [9]
TAGCCTAGGTCATTCAGGGGCCAGTATCGAAAGC,3.55,5.82,4.73,1.96,3.05,3.47,0.885,2.97,1.48
CGAACTAGGTCATTGATAGGACAGTGAATAGTAA,2.83,4.58,4.22,2.29,2.34,2.61,0.97,2.27,1.35
GCGACTGGGGCATCAGCAGGTGACCATAACTTAA,0.835,0.367,0.374,-0.296,-0.0343,0.956,-0.08,-0.635,-0.617
ACTAGCAGGCCAAGTTGGGGTCACTCAAACAAAG,3.81,4.97,3.25,0.825,5.2,4.16,2.89,4.77,3.34
CCGACTGGGGCAGAAAAGTTACCATACCATCCGG,-0.232,-0.197,0.109,-0.438,-0.0105,-0.43,-0.509,-0.576,-0.39
GCTGCTAGGTCAACTGATGGTCAGCCAAAGCTCG,3.68,5.01,5.1,1.7,2.89,2.86,0.852,1.58,-0.263
CGAACTAGGTCAAGGACAGTGCATCTCCGCACGC,3.51,4.21,4.75,1.45,2.72,3.28,2.03,2.39,0.69
CTACCAAGGTGAACAAGGCCGTTGATTACTATTC,0.956,0.749,0.894,0.53,0.695,2.18,1.08,3.58,0.0898
CCTGCTAGGTCAATGGTTAGCTAAAGCAGCTCGC,2.6,3.3,3.9,1.65,1.78,2.11,0.48,0.802,-0.158
GCATATAGGTAAAACAAGGTGAAAGTCCGATTGT,0.61,0.353,0.33,0.273,0.55,4.2,0.967,0.401,0.035
CCTAGCAGGCAAGGGTCACTCAAGCATTTCGCTT,3.46,4.12,3.63,0.602,4.6,2.36,-0.309,2.81,0.817
TCTAGCAGGCCAGAGGATCACTCAAGAGGTACGG,-0.66,-0.277,-0.18,-0.0121,0.0922,-0.78,-0.974,-0.662,-0.819
ATCTCTAGGTAAAAGTTCAGTAAATCCCGAGGAT,2.41,1.83,1.94,0.937,1.61,1.38,0.269,1.19,2.01
CCGACTGGGGCAAAAAGGTTACCATACCATCCGG,2.34,1.8,1.6,-0.333,1.7,1.21,0.0277,1.28,0.374
TAGCCTAAGTCATTCAGGGGCCAGTATAGAAAGC,0.772,1.72,0.386,-0.0569,0.191,0.835,-0.418,-0.0562,-0.452
CCTTACGGGTCACTCCAGGTTATCGCATCGGAGT,3.25,4.44,4.23,1.07,4.36,5.13,0.863,4.2,1.57
TCGAGTAGGTTAGTCGGCGCATTCAGCCAACATA,-0.408,-0.412,-0.662,-0.0124,-0.244,-0.542,-0.648,-0.0837,-0.26
AGTCAAAGTTCATGTAGGTAACGTAAGATATGCT,3.73,5.31,5.84,4.74,4.45,2.65,-0.0581,4.84,4.64
AATACAGGGTCATCGTAGGCCAGAGAACGCACAG,3.8,6.12,5.66,3.55,6.83,4.95,1.74,5.24,2.9
TCTTGTTGGTCACGGAGGTCACACACGACGGGTA,4.67,5.21,5.01,1.25,5.34,3.66,3.03,6.07,3.59
ACTAGTAGGCCAAGTTTGGGTCACTCAAACAAAG,2.48,2.53,2.16,0.0627,1.15,2.6,1.31,0.967,0.613
AGAATGTGGTTATTAAGATCAGGGAATTGCGGTC,0.199,-0.113,0.223,-0.0893,0.0791,0.147,0.17,0.251,0.201
GCGACTGGGTCATCAGCAGGTTACCATAACTTAA,2.55,4.89,3.53,0.877,3.03,2.88,0.268,2.27,0.085
TCTCGGAGGAGACGAAGGTCAGAGCTTTCCAGAG,2.74,1.88,1.77,-0.234,1.63,1.11,-0.507,0.483,-0.413

Sequence,PBM binding z-score [1],PBM binding z-score [2],PBM binding z-score [3],PBM binding z-score [4],PBM binding z-score [5],PBM binding z-score [6],PBM binding z-score [7],PBM binding z-score [8],PBM binding z-score [9]
GCTGCTAGGTCAACTGATGGTCGGCTAAAGCTCG,3.67,4.74,5.56,1.82,2.91,3.09,0.97,1.4,0.148
CCTACTGGGCCATTCAGAGGTCCTTGATCATATG,0.208,-0.0281,-0.184,-0.26,-0.29,-0.305,-0.128,-0.591,-0.336
TCGAGGAGGTTACCAATGGGGCATTCAGCTTTCT,1.69,2.85,1.13,0.716,1.83,1.06,-0.297,1.13,0.112
ATCTCTAGGTAAAGATAGTGCAGTGAATGCAAAT,-0.372,0.0561,0.36,-0.368,0.254,0.223,-0.337,0.0652,-0.144
ATATGTAGGTTAGGTGGGGTCATTCAGACTAGGC,3.74,4.1,3.02,2.19,5.54,5.05,3.72,6.5,6.4
TCTGCAAGGTCAGTTGGTCAGCTAACGAGCTGCC,3.59,4.63,5.16,2.42,2.78,3.02,0.921,2.19,1.12
GCAGACACGTGAAACGCAGGTAACTCAGGGTGGC,-0.78,-0.43,-0.333,-0.425,-0.324,0.299,-0.673,-0.854,-0.988
ATCTCTAGGTAAAGGTAGTTCAGTGAATGCAAAT,0.964,0.44,0.605,0.345,0.164,1.21,0.679,1.12,1.12
TAGCCTACGTCATGGGCCAGTATACCACGCGAAC,-0.00941,-0.29,-0.1,-0.76,-0.0748,-0.335,-0.4,-0.472,-0.575
GCTAGCAGGCCATATGGGTCACTCAATGACGGGC,1.78,1.54,1.39,-0.402,1.43,1,-0.658,0.951,-0.276
AGAACAAGGGCACGCTGAGTTGATAGCAGAGTAG,1.11,1.6,1.99,1.22,0.942,1.28,-0.108,1.36,1.07
TCTTCTAGGTCAACGATGGTCAGCTAATCTGCTA,3.76,4.37,5.58,1.9,3.09,3.55,2.17,2.41,0.674
CGTCCAAGGTCAAAGGGCAGTGAAGAGATGACGG,4.39,6.57,6.29,3.46,7.24,4.14,1.86,4.65,2.28
CCGACTGGGGCATAGGTTACCATACTCAGTACGA,0.786,0.922,0.833,-0.223,1.03,0.28,-0.456,-0.0526,-0.332
CCTTGCAGGCCAGGGTCACTCAAGCATTTCGCTT,2.93,3.21,2.83,0.484,3.43,2.76,1.07,2.69,1.18
TCATATAGGTAAATGCTATGTGAAAGTCCGATCT,-0.22,0.473,0.452,1.17,0.894,0.0535,0.0976,0.852,0.435
TAGCCTAGGTCATTCACGGGCCAGTATAGAAAGC,2.73,4.9,4.23,1.96,2.7,2.91,0.437,2.28,1.43
AATACAGGGTCATCGTAGGCCAGAGTGCGCACAG,3.68,5.64,4.81,3.12,6.37,4.6,1.4,5.15,3.2
TCATATAGTTAAATGCTAGGTGAAAGTCCGATCT,0.141,0.1,0.364,1.68,0.476,0.852,0.605,0.952,0.158
TAGCCTAGGTCATTCTGGGGCCAGTATAGAAAGC,2.94,4.85,3.81,1.87,2.52,3.62,0.956,2.88,1.11
CAAACTAGGTCACGAAAGGTCCAAGTCGAATGAC,3.73,5.23,5.73,1.55,4.45,3.87,1.39,3.82,1.55
CAAACTAGGTCAAGAGCTCAAAGTCCGCTTCCCG,2.98,3.82,4.02,1.34,2.39,2.73,0.891,1.29,0.0239
CGTCCAAGGTCAGCAGGCCAGTGAAAGCGACGTG,4.1,5.07,5.77,2.47,3.86,3.74,1.89,2.58,1.25
CCAGACAGGTGAAAGGTGACTCAGTCTGGTACGC,1.63,2.35,1.15,-0.229,3.18,1.44,0.239,1.3,0.14
